Results published in PubChem BioAssay.
Calls of active or inactive are those of the source. The rule behind the calls is not given here.

target: Pantothenate synthetase (Mycobacterium tuberculosis (strain ATCC 25618 / H37Rv)) (UniProt P9WIL5); assay: Recombinant Mtb pantothenate synthetase (PanC) inhibitors, coupled enzyme, confirmatory (AID 375); conditions: coupled enzyme assay; at 10 µM, active compounds read high;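 note: 0% = full reaction with vehicle and 100% = no enzyme background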
Sequence (P9WIL5 whole entry, looked up): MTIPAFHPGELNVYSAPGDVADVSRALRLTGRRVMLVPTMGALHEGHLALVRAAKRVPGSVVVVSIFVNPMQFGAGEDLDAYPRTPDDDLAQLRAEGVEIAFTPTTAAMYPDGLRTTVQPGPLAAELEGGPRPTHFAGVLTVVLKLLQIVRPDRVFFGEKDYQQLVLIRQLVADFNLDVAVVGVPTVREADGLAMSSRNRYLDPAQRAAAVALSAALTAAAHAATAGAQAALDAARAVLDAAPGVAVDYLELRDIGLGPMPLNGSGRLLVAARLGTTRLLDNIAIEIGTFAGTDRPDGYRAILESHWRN

SMILES | inhibition
CCOC(=O)c1cnc(-n2nc(C)cc2C)nc1Nc1ccc(N(C)C)cc1 | 8% (inactive)
CCOC(=O)c1c(C)c(C(=O)NCC2CCCO2)c(C)n1C (centres undefined) | 7% (inactive)
CCNc1oc(COc2ccccc2F)nc1C#N | 9% (inactive)
O=C(CSc1nnc(-c2ccco2)c(-c2ccco2)n1)Nc1ccccc1 | 2% (inactive)
O=C(COc1ccc(Cl)cc1)Nc1ncccn1 | 9% (inactive)
O=C(NC1CCCCC1)N(Cc1ccccc1)Cc1ccco1 | 1% (inactive)
Nc1nnc(SCC(=O)N2CCc3ccccc32)n1-c1ccccc1 | 1% (inactive)
COC(=O)CCC(=O)Nc1cccc(Br)c1 | 0% (inactive)
O=C(O)C1CC(=O)N(CCOc2ccccc2)C1 (centres undefined) | 8% (inactive)
CCOC(=O)c1[nH]c2cc(OC)c(OC)cc2c1NC(=O)C(C)N1CCN(Cc2ccccc2)CC1 (centres undefined) | 1% (inactive)
O=C(NC1CC1)C1CCN(c2ccc(S(=O)(=O)N3CCOCC3)cc2)CC1 | 0% (inactive)
COc1cccc(C2C(C(N)=O)=C(C)Nc3nc(CCCO)nn32)c1OC (centres undefined) | 3% (inactive)
Cc1cc(NS(=O)(=O)c2ccc(NC(=O)COc3ccc(Cl)cc3)cc2)no1 | 9% (inactive)
COc1ccc(CCN(C)CCCC(C#N)(c2cc(OC)c(OC)c(OC)c2)C(C)C)cc1OC (centres undefined) | 0% (inactive)
C=CCOc1ccc(/C=N/n2cncn2)cc1OC | 0% (inactive)
CCc1c(C(=O)NCCc2ccc(OC)c(OC)c2)[nH]c(C)c1C(C)=O | 12% (inactive)
CC(C)(C)c1ccc(C(=O)N2CCC(C(=O)NCc3ccncc3)CC2)cc1 | 0% (inactive)
CC(=O)Nc1nc2c(c3c1c(=O)oc1ccccc13)CC(C)CC2 (centres undefined) | 0% (inactive)
Cn1c(=O)cc(SCC(=O)N2CCOCC2)c2ccc(Cl)cc21 | 0% (inactive)
CC(C)(C)OC(=O)N1CCN(c2ccc(NC(=O)c3cc4ccccc4oc3=O)cc2)CC1 | 6% (inactive)
COc1cccc(NC(=O)Cc2nnc(SCC(=O)c3ccccc3)n2C)c1 | 0% (inactive)
CCOC(=O)Cn1ncc(-c2ccccc2)c1N | 6% (inactive)
O=C(NCc1ccco1)C1CCN(C(=O)c2cc3sccc3n2Cc2ccc(F)cc2)CC1 | 5% (inactive)
COc1ccc(-c2nc(CSCC(=O)N3CCc4ccccc4C3)c(C)o2)cc1OC | 0% (inactive)
